# Whole data set: some 1,800 sequences, median “median log2 fold change of GCK-ALFA target abundance (FLAG IP / Myc IP barcode read proportion)” near 0.14, cut for the lowest 2% near -0.84. Only a selection was taken, and the lowest values are over-represented in it overall.
# B1: traf2_out_3_89_2284 (protein)
# chain: SHHMEALIEEARKIAEAYAKGFRKSLTFVAKQMVAEGHSLETLEGVANAAKTALVEEFRESLKERGLDEETIKEIVEELRKKLDEIVKEVIAEAKKARAA
# B2: traf2_out_6_156_2424 (protein)
# chain: MLEKIIKEAEEKIKKEIKKLAEASEEKKIKYISDIAGAVYKALQKMREAGASVEEIKEAIERLKKVAEKEAKKAGLDKDTRDLLLASINAVGEVALREAK
# B3: traf2_out_1_158_908 (protein)
# chain: STDVSTLHAVATSIAEVYAEEAKERGLEKAAELLKKLKKEIEKLYEANKDASLEEMAAKVLELIKKFEEESKSFDPETREFVEIAFRQIRSGILQVVKLA
# B4: traf2_out_5_63_2366 (protein)
# chain: SAAEEERRRLREEARLIEAAIRAVIDGREEEARRLLAEAEARGIDWRTVALYFRGMARALRLQNEPQEKIERMERAAEEARARAEAAAAAAAAAAAAAAA
# B5: traf2_out_20_38_2025 (protein)
# chain: SEEEEEEKKLEELIKVANDAYDAATAEIAALKAEGKSVEEIAEWAKEKIKEILDKVGLEEEKEELIADVDRVLDSPDALTLIARILARAVAKAKQKELQE
# B6: traf2_out_20_3_2078 (protein)
# chain: SELEAELERELDRALALLRQAAARADPETAARLDALIARLRASRELSIEDRLVAISAVRREVRALAEEARAAGRADLAALLDAAADALNRAAQLAYEILE
# B7: traf2_out_17_178_1662 (protein)
# chain: SKEEERKKISELTDELIDLAEDAAERMLELAEKEGDVSEEELEELREARRRGSATDVLALGERLIPKLKNSEELGALLEEFKARYRELSKEIAEAYERYE
# B8: traf2_out_1_27_1014 (protein)
# chain: SDEELTKLIKETDKKIAEVSLEEAKKVVKEALKEAAKLGPEDAMVLANTLIASQLDEERLKAIAEAAVEAFKELGFPEEDIERLKRIAESVLKLNKKVLA
# B9: traf2_out_11_104_655 (protein)
# chain: LTREQAREFNDFAMEARDRAREIAEAVAAELEARGHTEEAARVRALLNDPGAGISSFRNLLEELKPRLDAESRKVADAAIEELRRLQREVSEKLNELLAK
# B10: traf2_out_20_3_2147 (protein)
# chain: EELERELAEELERAKALLAEAAALADPETAARLEALRERLEASRALSPSDQLVVVSEVRREVRLLAQEARAAGDEELAALLEEAAAALNRAANLLMRIIE
# B11: traf2_out_13_95_1174 (protein)
# chain: EEEKTKKEREIASEAYDEREEVMTAYKEAVVALLGDPAAAALMDEVVRNMNEFTLEHATAQLVAAHPEKAAELQALRDEALAKMKEINKKYTEKLNEIEK
# B12: traf2_out_14_149_1247 (protein)
# chain: SHMAETLRAAAELNERIAKALEEILKLLEAGKLEEAKAALEAAIKEAEALGEELGVTTSGIFEMEHILKLLKEDPEEAKKAVKEAAERARDAAEVLRSIA
# B13: traf2_out_17_162_1536 (protein)
# chain: SPEDERLAELQKRLEELEKKLEELEKKLKNIEKLSKEELTDLLVEASELRREARELAEELRELAEKTGSPEAEELRERAEELAEKLQRIANEIYKELEKK
# B14: traf2_out_17_178_1708 (protein)
# chain: TKEEARKRISEATDEMIDLAEEAAARLLEIAEREGSLSPEELAALRRARRLGSARTTIALMERAIPRLRSAEEVRALLEELKARYRELSKEIAEALEKYE
# B15: traf2_out_5_192_2336 (protein)
# chain: SAEEEARERRLRERAEEILREAEERAKKISERTGLDYATVLATLAFSRVVARAESAEEARLMLDYIVEMITARDPSWAPIAEGEKAAALRAIDAIEAAEP
# B16: traf2_out_20_38_2023 (protein)
# chain: SMEEEEEEKLKELVEVANKAYDEYSAKFAKWKAEGKTVEEIAEEVKKEIRELLSKAGLEEEAEILIEDVDLALKSPNAERLLIRTLARAVALVKQKELQK
# B17: traf2_out_13_95_1070 (protein)
# chain: TRELARRINELADRAEERALALLAAAQAELADDPEAVAVLDEAARLAETRGIRAAIALLREAQAAHPEHREAFDALIAELEEIRRELGREVAKLIKEAEE
# B18: traf2_out_6_156_2375 (protein)
# chain: MLEKILEEAKKKIEELIKELAKASEEKKIAYISRIAGAVYRALQRMREAGASVEEIKKAVEELKKVAEEKAKEAGLDQDTIDLLLASIDAVGKVALEEAK
# B19: traf2_out_17_178_1676 (protein)
# chain: TKEEKRKKISELTDKYIDLAEATAARLLALAEAEGFMTPEELAALRAAQRRGNGRLVEALLERAIPRSPRAAEVAALLADYRARSRELAKEIAKALEEYE
# B20: traf2_out_6_156_2412 (protein)
# chain: MVEEILEKALEKVEELIKELAKASEEKKIAYISKIAGTAYRALQELREAGASLEEIEAFAEEFKKRTEELLKEAGLPEDTINLVLSALNAVFDVAIAEAK
# B21: traf2_out_11_155_735 (protein)
# chain: EEKQKLIQEMNDKIMELFEEARRRALEIARRAAERHPEHREEIEAAIEESKGFSYRSFILEMIRLFRELGLEEEAEELERLLEETQRKASKIVIETEKKL
# B22: traf2_out_17_162_1539 (protein)
# chain: SPTEERLEELERRLERLEEELKKLKEKSEKLDELSKEEISDLLVEVSELRREALRLAEELRRLAEETGSPRARELEERAERLAEELQRIANKIYKELEKK
# B23: traf2_out_11_155_726 (protein)
# chain: SKFKEAQNKIVDFNLEVGDELLKKVEEIIKEIEKEDPEVAKKLREVVEKYKKFSNRSAARAAIDLLREEGYEEYAERLEKALEEAQRKMSKKTQEIEKEL
# B24: traf2_out_6_3_2520 (protein)
# chain: MEESIRRDARTVLENMGITTAEQLKRLVEANVNAVKKLVSRPDVDEADLAGARSVLALTRAMVDVAAETLPDLTPEQVAEMKALIKEAEELVEKKRKELE
# B25: traf2_out_6_3_2516 (protein)
# chain: MEESIRKDAETVLENMGITTAEQLKRLVKAEVNAVKKLVSRKDVDEADLAGAESVLNLTRAMVEVAYEKLPDLTEEQKKEMLALIKEAEELVKKKRKELE
# B26: traf2_out_18_3_1943 (protein)
# chain: KEEELKKISEEIDKIIDEVTARAREELDRLLAEHPELAAEAEALRADLDAGAGPFGILDELARLWERAGAADEAAAARAFLREKRKKLQELVDKYEELRK
# B27: traf2_out_13_95_1132 (protein)
# chain: SAETAKKIMEIADKMLDEILAILEELLKKAEAAGVGVEEIQKAIHLAEHHSVNEAIHLLRELAKKHPEFKAELEAAIAKIEAIREKAGREVAKILKEAAE
# B28: traf2_out_1_27_1022 (protein)
# chain: SDEEFTRLIRETDRKIAEVDLEEQKKVVKEALKEAAKWGLGDARMLARTLVASQNDEERQEAIKEASLEAFKELGAPEEVIEELERVFNSIIERKKKVLA
# B29: traf2_out_18_167_1872 (protein)
# chain: SAELKKKREELTDELVRYSTIRRALLLILEALKRSREEARRLLEEYVEKYPDSEVLREALEVFETKSDEEFRKFLEEKAEELQKEANEKYKELEELEKEE
# Target: T1, TRAF2, Q12933
# T1 chain: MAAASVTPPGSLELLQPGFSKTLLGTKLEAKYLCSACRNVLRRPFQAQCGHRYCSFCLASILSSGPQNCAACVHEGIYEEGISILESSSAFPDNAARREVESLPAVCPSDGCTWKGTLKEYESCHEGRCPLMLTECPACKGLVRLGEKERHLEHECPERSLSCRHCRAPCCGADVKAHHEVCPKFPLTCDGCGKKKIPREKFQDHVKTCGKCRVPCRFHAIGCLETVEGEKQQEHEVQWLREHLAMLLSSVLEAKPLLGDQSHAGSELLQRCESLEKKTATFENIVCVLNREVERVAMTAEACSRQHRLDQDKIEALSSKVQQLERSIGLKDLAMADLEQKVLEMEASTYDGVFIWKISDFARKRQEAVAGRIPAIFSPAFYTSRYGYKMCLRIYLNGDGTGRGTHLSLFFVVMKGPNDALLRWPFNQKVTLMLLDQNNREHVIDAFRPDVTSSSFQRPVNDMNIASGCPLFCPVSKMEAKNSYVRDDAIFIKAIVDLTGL
# Test: median log2 fold change of GCK-ALFA target abundance (FLAG IP / Myc IP barcode read proportion) (log2 ratio); each designed protein is fused to an ALFA-tag nanobody in HEK293 cells to bring the named protein to FLAG-tagged glucokinase (GCK); Myc marks an untargeted standard; higher = target protein stabilised (more abundant)
# Details: target protein: 3xFLAG-MCP-GCK-ALFA reporter; HEK293 landing pad (RPLP)
# Experimental: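 LABEL-seq trans screen in HEK293 landing-pad cells. Each de novo designed 100-aa effector handle, binding the indicated effector (E3 ligase, DUB or autophagy protein), is fused to a constant NbALFA target handle and induced with 2 ug/mL doxycycline. A FLAG-MCP-GCK-ALFA target and a Myc-MCP standard reporter were transfected, and after 48 h circRNA barcodes were recovered by anti-FLAG and anti-Myc IP and sequenced. The value is the median across barcodes (at least 3 per design) of log2(FLAG/Myc read-proportion ratio), with the two transfection replicates pooled. Negative values mean degradation and positive values mean stabilisation of the target.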
row,Binder,median log2 fold change
1,B1,-0.43
2,B2,-0.0673
3,B3,0.0558
4,B4,-0.861
5,B5,-0.841
6,B6,-0.0407
7,B7,0.161
8,B8,0.337
9,B9,0.222
10,B10,0.226
11,B11,0.311
12,B12,-0.194
13,B13,0.429
14,B14,-0.184
15,B15,-1.01
16,B16,-1.38
17,B17,-0.334
18,B18,0.151
19,B19,-0.865
20,B20,0.261
21,B21,-0.138
22,B22,0.204
23,B23,0.469
24,B24,-0.989
25,B25,-0.56
26,B26,0.0947
27,B27,-0.315
28,B28,0.214
29,B29,0.106

# From the supplement of paper PMC12632987
